# Several values for one entry are separate records, joined by “and”; a condition that tells them apart may be missing. Equal entries are not always repeated. Inconclusive results are not listed. For some assays here: Potency and affinity values are given separately. More than one record can exist for a structure, and the calls need not agree. Activity calls are given as the source filed them. Unless noted, how the calls were made is not given here.
# Key:
# [1] = biological target: ATP-dependent translocase ABCB1 (Homo sapiens) (UniProt P08183); assay: P-glycoprotein substrate transport blockade – cell-based (AID 377; in the data active means fluorescence slope change above about 50%); conditions: MDR1-expressing cells, fluorescent substrate accumulation slope; stronger effect = higher value; concentration not given here
# [2] = antimalarial activity against Dd2 strain (AID 2302;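 active means growth inhibition above 50% at the single 2 µM test dose, taken to imply half-maximal potency below 2 µM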;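 further: 0% = DMSO untreated growth and 100% = chloroquine plus artemisinin killed control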); conditions: P. falciparum Dd2 in RBCs, LDH growth readout, 72 h; at 2 µM; stronger effect = higher value
# [3] = human hepatoma cell viability loss – ATP luminescence, cytotoxicity control for P. falciparum antimalarial project, primary screen (AID 2303;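 active means inhibition above 50%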;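 further: 0% = DMSO wells and 100% = digitonin-killed cells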); conditions: HepG2 viability, 24-48 h, at 10 µM, stronger effect = higher value
# [4] = biological target: L-lactate dehydrogenase (Plasmodium falciparum (isolate CDC / Honduras)) (UniProt Q27743); assay: PfLDH activity inhibition – cell lysate, 3D7 strain, counter-screen for P. falciparum growth inhibition project (AID 2304);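 further: 0% = vehicle and 100% = reference inhibitor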; conditions: P. falciparum 3D7 crude extract, LDH APAD/NBT absorbance; at 2 µM; stronger effect = higher value
# [5] = inhibition of 3D7 malaria parasite growth – strain 3D7 (AID 2306);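 further: 0% = DMSO wells and 100% = chloroquine plus artemisinin control wells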; conditions: P. falciparum 3D7 erythrocytic growth, LDH absorbance, 72 h; at 2 µM; stronger effect = higher value
# [6] = compounds altering circadian rhythm period length – cell-based, LOPAC library, luminescence reporter (AID 2774); conditions: circadian reporter cells, at 7 µM, actives lie on both sides;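 further: values are relative to mean of DMSO wells on each plate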
# [7] = compounds altering viability of human ES cells (AID 493140); conditions: human embryonic stem cell survival screen; stronger effect = higher value;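 further: cells exposed to compounds for four days before counting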
# [8] = P. berghei load reduction in hepatocytes – cell-based, HepG2, luciferase luminescence, HepG2 viability, primary screen (AID 624349; in the data active means parasite load remaining mostly below about 12%, no sharp cut-off; inactive means mostly above about 10%;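 further: 100% = mean of DMSO negative control wells on the same plate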); conditions: P. berghei liver stage in HepG2, luciferase luminescence, concentration not given here; parasite load remaining: stronger effect = lower value; viability: measured here: HepG2 viability without parasites
# [9] = tested on: Hepatitis C virus NS3 helicase; assay: blockers of NS3h binding to ssDNA – biochemical, fluorescence polarization, LOPAC1280 library, primary screen (AID 687035; in the data active means inhibition above about 37%); conditions: Purified HCV NS3 helicase, Cy5-dT15 ssDNA binding fluorescence polarization; stronger effect = higher value; concentration not given here
# [10] = compounds altering Cy5-DNA-NS3h complex signal – biochemical, LOPAC1280, artefact control for HCV NS3 helicase inhibitor project (AID 687037); conditions: Cy5-DNA-NS3h complex fluorescence interference counterscreen
# [11] = biological target: Calcium-dependent protein kinase 1 (Plasmodium falciparum (isolate 3D7)) (UniProt P62344); assay: PfCDPK1 kinase inhibitors, biochemical, TCAMS library (AID 1159585; cut-off not given, nearly all actives have IC50 up to about 0.98 µM;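 further: inhibitors leave more ATP so luminescence rises with inhibition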); conditions: recombinant PfCDPK1, Kinase-Glo ATP depletion luminescence
# [12] = biological target: Plasmodium falciparum protein kinase 6 (PK6, PF3D7_1337100) (UniProt Q8IDW1); assay: PfPK6 kinase inhibitors, biochemical, TCAMS library (AID 1159586); conditions: recombinant PfPK6, Kinase-Glo ATP depletion luminescence
# [13] = biological target: Protein kinase 7 (PK7), Plasmodium falciparum 3D7 (PF3D7_0213400) (UniProt Q7YTF7); assay: inhibition of Plasmodium PK7 catalytic activity – biochemical, TCAMS antimalarial set, Kinase-Glo luminescence (AID 1159587); conditions: recombinant PfPK7, Kinase-Glo ATP depletion luminescence
# [14] = biological target: Calcium-dependent protein kinase 4 (Plasmodium falciparum (isolate 3D7)) (UniProt Q8IBS5); assay: PfCDPK4 kinase inhibitors, biochemical, TCAMS library (AID 1159588; cut-off not given, nearly all actives have IC50 up to about 0.91 µM); conditions: recombinant PfCDPK4, Kinase-Glo ATP depletion luminescence
# [15] = tested on: Aerobactin synthetase IucA (Klebsiella pneumoniae, hypervirulent); assay: biochemical IucA inhibition screen of LOPAC library by absorbance (AID 1346212); conditions: IucA enzyme assay, absorbance (OD) readout; stronger effect = lower value;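 tested at 8 µM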;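 further: 100% = no compound wells and 0% = no enzyme wells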
# [16] = viability loss with induced miR-34 in A549 – imaging, A549 dox-inducible miR-34, nuclei and caspase counts, primary screen (AID 1347080;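 active means compounds whose cell count with miR-34 switched on is under 0.7 times the count with it off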); conditions: A549 miR-34 inducible, Hoechst nuclei count, 48 h
# [17] = blockers of cellular phospholipid synthesis – cell-based, LOPAC library, screen 4, primary screen (AID 1347384); conditions: animal cells, phospholipid biosynthesis inhibition screen; at 10 µM
# [18] = galactose survival enhancers in mitochondrial complex I cybrids – cell-based, galactose medium, ATP luminescence, primary screen (AID 1645843;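 active means z-score of at least 1.8 in each of two replicates, scored against plate mean and spread of sample wells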;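 further: positive z means more ATP and so rescue of galactose-driven cybrid death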); conditions: complex I mutant cybrid cells, 72 h, stronger effect = higher value
# [19] = growth inhibition, single agent or in combination, cell-based, chromothripsis tumors, cisplatin or BGB combos (AID 1671449; in the data active means inhibition above about 80%;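 further: cells exposed for 96 hours; 0% = vehicle DMSO and 100% = killing by high DMSO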); conditions: LFS_MB_P medulloblastoma cells
# [20] = growth inhibition, single agent and combos, cell-based, chromothripsis tumors, cisplatin or BGB combos (AID 1671450; in the data active means inhibition above about 80%;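 further: cells exposed to compound for four days; 0% = vehicle DMSO and 100% = cell killing by high DMSO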); conditions: HDN33 neuroblastoma cells, stronger effect = higher value
# [21] = growth inhibition, single agents and combos, ICB984, cell-based, cisplatin or BGB combos, synergistic combos for chromothripsis tumors (AID 1671451); conditions: ICB984 medulloblastoma cells, drug combinations, stronger effect = higher value;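 further: cells exposed for 96 hours before readout; 0% = vehicle DMSO and 100% = killing by high DMSO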
# [22] = growth inhibition, single agents and combos, LFS_MB_1R, cell-based, cisplatin or BGB combos, synergistic combos for chromothripsis tumors (AID 1671452; in the data active means inhibition above about 80%;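 further: cells exposed for 96 hours before readout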); conditions: LFS_MB_1R medulloblastoma cells, stronger effect = higher value
# [23] = growth inhibition, single agents and combos, HTB85, cell-based, BGB or cisplatin IC20 combos, synergistic combos for chromothripsis tumors (AID 1671453; in the data active means inhibition above about 80%;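 further: cells exposed for 96 hours before readout; 0% = vehicle DMSO and 100% = high DMSO killing control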); conditions: HTB85 osteosarcoma cells, drug combinations, stronger effect = higher value
# [24] = growth inhibition, single agents and combos, CRL2098, cell-based, BGB or cisplatin IC20 combos, synergistic combos for chromothripsis tumors (AID 1671454; in the data active means inhibition above about 80%;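 further: cells exposed for 96 h before readout; 0% = vehicle DMSO and 100% = killing by high DMSO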); conditions: CRL2098 osteosarcoma cells, drug combinations, stronger effect = higher value
# [25] = growth inhibition, single agents and combos, HD-MB03, cell-based, BGB or cisplatin IC20 combos, synergistic combos for chromothripsis tumors (AID 1671455; in the data active means inhibition above about 83%;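 further: 0% = vehicle DMSO and 100% = high DMSO as cytotoxic control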); conditions: HD-MB03 medulloblastoma cells, stronger effect = higher value
# [26] = growth inhibition, single agents and combos, UWB1.289, cell-based, BGB or cisplatin combos, synergistic combos for chromothripsis tumors (AID 1671456; in the data active means inhibition above about 80%;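 further: cells exposed to compound for four days; 0% = vehicle DMSO and 100% = killing by high DMSO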); conditions: UWB1.289 ovarian carcinoma cells, stronger effect = higher value
# [27] = growth inhibition, single agents and combos, LFS_MB_2R, cell-based, cisplatin combos, synergistic combos for chromothripsis tumors (AID 1671457; in the data active means inhibition above about 80%;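 further: cells exposed to compound for four days before readout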); conditions: LFS_MB_2R medulloblastoma cells, stronger effect = higher value
# [28] = growth inhibition, MDA-MB-436, cell-based, BGB or cisplatin combos, synergistic combos for chromothripsis tumors (AID 1671458); conditions: MDA-MB-436 breast carcinoma growth inhibition, drug combinations, stronger effect = higher value;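 further: cells exposed for 96 hours; 0% = vehicle DMSO and 100% = killing by high DMSO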
# [29] = UWB1.289_BRCA1 ovarian cancer growth, cell-based, BGB or cisplatin combinations (AID 1671459; in the data active means inhibition above about 80%); conditions: UWB1.289 BRCA1 ovarian carcinoma, drug combinations, stronger effect = higher value
# [30] = drug combination toxicity in non-malignant astrocytes – cell-based, BGB or cisplatin IC20 combos, cytotoxicity control for chromothriptic childhood tumor combination screen (AID 1671460; in the data active means inhibition above about 80%;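 further: cells exposed to compounds for 96 hours before viability readout; 0% = vehicle and 100% = killing control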); conditions: Human astrocytes, viability inhibition, drug combinations, at 0.5 µM, stronger effect = higher value
# [31] = BT084 cell growth, single and combined drugs, ICGC_MB145, cisplatin and BGB IC40 combos (AID 1671461; in the data active means inhibition above about 80%;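 further: cells exposed to drugs for 96 hours; 0% = vehicle DMSO and 100% = high DMSO full killing control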); conditions: BT084 medulloblastoma cells, drug combinations, stronger effect = higher value
# [32] = RCMB18 cell growth, single agent and combined, cisplatin and BGB IC40 combos (AID 1671462; in the data active means inhibition above about 80%;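 further: cells exposed to compound for four days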); conditions: RCMB18 medulloblastoma cells, stronger effect = higher value
# [33] = CRL1545 cell growth, single agent and combined, cisplatin and BGB IC20 combos (AID 1671464; in the data active means inhibition above about 80%;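 further: cells exposed to compound for 96 hours before readout; 0% = vehicle DMSO and 100% = high DMSO killing control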); conditions: CRL1545 osteosarcoma cells, stronger effect = higher value
# [34] = measured here: combination with BGB IC40, at 0.05 µM
# [35] = measured here: with BGB IC20 combination, at 0.5 µM
# [36] = measured here: with cisplatin IC20 combination, at 0.5 µM
# [37] = measured here: combination with cisplatin, at 0.5 µM
# [38] = measured here: combination with cisplatin, at 5 µM
# Chain of L-lactate dehydrogenase (Plasmodium falciparum (isolate CDC / Honduras)) (Q27743 whole entry, looked up): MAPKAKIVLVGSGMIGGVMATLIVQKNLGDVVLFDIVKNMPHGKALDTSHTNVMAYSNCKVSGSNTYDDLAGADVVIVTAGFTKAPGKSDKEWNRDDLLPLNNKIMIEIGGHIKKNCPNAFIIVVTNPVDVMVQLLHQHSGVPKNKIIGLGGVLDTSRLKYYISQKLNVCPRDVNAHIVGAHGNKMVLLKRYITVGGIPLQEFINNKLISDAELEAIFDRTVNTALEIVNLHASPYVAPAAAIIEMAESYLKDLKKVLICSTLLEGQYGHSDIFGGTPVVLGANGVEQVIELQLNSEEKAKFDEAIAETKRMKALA
# Chain of Plasmodium falciparum protein kinase 6 (PK6, PF3D7_1337100) (Q8IDW1 1-305): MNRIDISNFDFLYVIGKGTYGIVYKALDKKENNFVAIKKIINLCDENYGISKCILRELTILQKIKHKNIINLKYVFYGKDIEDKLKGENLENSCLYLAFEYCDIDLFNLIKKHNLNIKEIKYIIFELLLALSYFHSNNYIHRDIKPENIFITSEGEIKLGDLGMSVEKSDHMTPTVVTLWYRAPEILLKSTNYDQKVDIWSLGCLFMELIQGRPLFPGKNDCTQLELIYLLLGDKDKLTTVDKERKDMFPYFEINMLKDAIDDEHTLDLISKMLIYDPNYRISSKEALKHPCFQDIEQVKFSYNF
# Chain of Protein kinase 7 (PK7), Plasmodium falciparum 3D7 (PF3D7_0213400) (Q7YTF7 1-343): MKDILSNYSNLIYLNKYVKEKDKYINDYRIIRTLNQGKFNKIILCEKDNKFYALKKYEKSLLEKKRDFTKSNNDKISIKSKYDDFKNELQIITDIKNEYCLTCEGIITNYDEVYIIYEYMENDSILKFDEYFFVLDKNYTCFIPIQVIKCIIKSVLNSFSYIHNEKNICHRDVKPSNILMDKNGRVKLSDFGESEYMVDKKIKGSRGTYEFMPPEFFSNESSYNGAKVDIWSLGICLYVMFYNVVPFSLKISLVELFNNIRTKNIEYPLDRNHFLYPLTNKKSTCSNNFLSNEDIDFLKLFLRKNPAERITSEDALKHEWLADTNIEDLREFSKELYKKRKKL
# Chain of Calcium-dependent protein kinase 1 (Plasmodium falciparum (isolate 3D7)) (P62344 whole entry, looked up): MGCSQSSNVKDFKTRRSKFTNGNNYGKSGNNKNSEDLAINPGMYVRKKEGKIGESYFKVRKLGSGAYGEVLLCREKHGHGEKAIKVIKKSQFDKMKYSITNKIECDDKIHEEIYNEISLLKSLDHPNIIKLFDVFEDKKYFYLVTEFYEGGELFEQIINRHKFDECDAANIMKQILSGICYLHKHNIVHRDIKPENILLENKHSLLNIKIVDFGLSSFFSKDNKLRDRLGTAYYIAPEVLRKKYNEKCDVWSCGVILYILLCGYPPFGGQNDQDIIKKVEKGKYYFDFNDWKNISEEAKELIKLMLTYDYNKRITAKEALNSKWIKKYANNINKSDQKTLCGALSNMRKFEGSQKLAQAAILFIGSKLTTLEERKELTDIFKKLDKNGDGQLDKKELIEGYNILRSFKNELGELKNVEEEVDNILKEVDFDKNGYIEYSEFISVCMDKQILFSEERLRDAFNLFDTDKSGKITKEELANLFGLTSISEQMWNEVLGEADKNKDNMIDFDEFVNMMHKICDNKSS
# Chain of Calcium-dependent protein kinase 4 (Plasmodium falciparum (isolate 3D7)) (Q8IBS5 whole entry, looked up): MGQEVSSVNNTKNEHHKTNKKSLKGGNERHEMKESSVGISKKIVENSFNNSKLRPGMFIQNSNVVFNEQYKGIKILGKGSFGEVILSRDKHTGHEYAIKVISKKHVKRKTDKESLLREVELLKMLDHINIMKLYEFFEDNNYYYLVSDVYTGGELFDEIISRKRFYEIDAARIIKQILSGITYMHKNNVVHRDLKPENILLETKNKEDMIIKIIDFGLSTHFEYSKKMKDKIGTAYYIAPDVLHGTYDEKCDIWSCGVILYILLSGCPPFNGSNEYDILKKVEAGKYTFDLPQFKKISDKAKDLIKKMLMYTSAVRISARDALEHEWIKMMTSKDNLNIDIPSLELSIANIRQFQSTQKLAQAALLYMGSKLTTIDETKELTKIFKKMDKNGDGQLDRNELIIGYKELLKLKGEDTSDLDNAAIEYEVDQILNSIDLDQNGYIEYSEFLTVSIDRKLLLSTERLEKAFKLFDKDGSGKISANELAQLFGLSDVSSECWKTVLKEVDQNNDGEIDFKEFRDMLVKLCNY
# Chain of ATP-dependent translocase ABCB1 (Homo sapiens) (P08183 whole entry, looked up): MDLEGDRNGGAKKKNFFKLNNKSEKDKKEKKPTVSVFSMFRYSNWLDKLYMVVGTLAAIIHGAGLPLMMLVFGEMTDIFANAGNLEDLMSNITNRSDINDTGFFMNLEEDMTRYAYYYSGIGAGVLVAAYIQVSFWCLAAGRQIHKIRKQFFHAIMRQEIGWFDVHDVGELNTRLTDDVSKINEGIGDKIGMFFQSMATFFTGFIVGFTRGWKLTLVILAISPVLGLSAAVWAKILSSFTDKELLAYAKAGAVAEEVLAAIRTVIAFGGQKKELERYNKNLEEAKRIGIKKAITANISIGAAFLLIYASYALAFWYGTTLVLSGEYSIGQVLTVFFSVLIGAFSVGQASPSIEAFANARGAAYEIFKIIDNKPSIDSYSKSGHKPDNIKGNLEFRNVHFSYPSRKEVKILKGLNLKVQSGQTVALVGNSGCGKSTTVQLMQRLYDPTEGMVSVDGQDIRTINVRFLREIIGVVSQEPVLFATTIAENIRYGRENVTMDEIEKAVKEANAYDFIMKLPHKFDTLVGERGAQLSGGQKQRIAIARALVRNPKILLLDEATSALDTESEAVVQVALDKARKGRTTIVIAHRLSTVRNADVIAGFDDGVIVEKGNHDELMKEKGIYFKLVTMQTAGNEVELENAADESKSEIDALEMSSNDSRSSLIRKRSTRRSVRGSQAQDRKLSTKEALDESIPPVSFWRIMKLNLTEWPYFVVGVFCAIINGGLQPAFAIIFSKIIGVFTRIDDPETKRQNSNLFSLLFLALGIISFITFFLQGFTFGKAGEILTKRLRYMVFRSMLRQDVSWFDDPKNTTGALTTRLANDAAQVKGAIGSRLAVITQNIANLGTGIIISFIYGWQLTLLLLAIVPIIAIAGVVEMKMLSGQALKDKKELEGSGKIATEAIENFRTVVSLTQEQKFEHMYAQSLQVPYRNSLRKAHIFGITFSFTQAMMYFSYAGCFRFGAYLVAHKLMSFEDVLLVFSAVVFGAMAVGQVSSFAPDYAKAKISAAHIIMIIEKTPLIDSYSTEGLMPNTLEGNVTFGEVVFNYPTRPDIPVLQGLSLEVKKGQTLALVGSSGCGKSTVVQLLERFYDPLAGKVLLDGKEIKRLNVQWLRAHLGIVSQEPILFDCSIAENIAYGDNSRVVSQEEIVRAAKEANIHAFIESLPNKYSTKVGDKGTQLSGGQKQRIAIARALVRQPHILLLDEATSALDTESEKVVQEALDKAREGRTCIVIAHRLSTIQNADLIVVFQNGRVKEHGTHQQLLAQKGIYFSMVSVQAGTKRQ
smiles,measurement,setting,value
Cc1c2ccncc2c(C)c2c1[nH]c1ccccc12,fluorescence slope change,[1],77.1% (active)
same,growth inhibition,[2],97% (active)
same,inhibition,[3],38% (inactive)
same,inhibition,[4],2% (inactive)
same,growth inhibition,[5],95% (active)
same,period change,[6],0.09 h (inactive)
same,survival,[7],10.4 (inactive)
same,parasite load remaining,[8],62% (inactive) and 52.8% (inactive)
same,viability,[8],85.3% and 75.8%
same,inhibition,[9],-3% (inactive)
same,fluorescence ratio (interference),[10],1 (inactive)
same,outcome,[11],inactive
same,outcome,[12],inactive
same,outcome,[13],inactive
same,outcome,[14],inactive
same,remaining activity,[15],81.7% (inactive)
same,fold change,[16]; stronger effect = lower value,1.32 (inactive) and 0.785 (inactive)
same,fold change,[16]; measured here: relative caspase fold change +Dox/-Dox,1.54 and 1.45
same,cell count,"[16]; measured here: total cells with miR-34 induction, stronger effect = lower value",324 and 1410
same,cell count,[16]; measured here: total cells without miR-34 induction,246 and 1800
same,outcome,[17],inactive
same,z-score,[18],-0.975 (inactive)
same,inhibition,"[19]; at 0.5 µM, stronger effect = higher value",-2.79% (inactive)
same,inhibition,"[19]; measured here: combination with BGB IC20, at 0.005 µM",-42.2%
same,inhibition,"[19]; measured here: combination with BGB IC40, at 0.005 µM",16.3%
same,inhibition,[19]; [34],-3.69%
same,inhibition,"[19]; measured here: combination with cisplatin, at 0.5 µM, stronger effect = higher value",-10.1%
same,inhibition,"[19]; measured here: combination with cisplatin, at 5 µM, stronger effect = higher value",97%
same,inhibition,"[20]; BGB combo, at 5 µM",71.9%
same,inhibition,[20]; at 0.5 µM,19.9% (inactive)
same,inhibition,"[20]; cisplatin combo, at 5 µM",81.9%
same,inhibition,[20]; [35],6.43%
same,inhibition,[20]; [36],19.1%
same,inhibition,"[20]; single agent, at 5 µM",86.5%
same,inhibition,"[21]; BGB IC20 combo, at 0.005 µM",64.1%
same,inhibition,"[21]; BGB IC40 combo, at 0.005 µM",71.1%
same,inhibition,"[21]; BGB IC40 combo, at 0.05 µM",99.2%
same,inhibition,[21]; at 0.5 µM,-7.09% (inactive)
same,inhibition,"[21]; cisplatin combo, at 0.05 µM",99.7%
same,inhibition,"[21]; cisplatin combo, at 0.5 µM",-15.1%
same,inhibition,"[21]; cisplatin combo, at 5 µM",2.54%
same,inhibition,"[21]; measured here: 5 uM single agent, at 5 µM",-6.79%
same,inhibition,[22]; at 0.5 µM,52.5% (inactive)
same,inhibition,[22]; [34],-15.3%
same,inhibition,[22]; [37],90.8%
same,inhibition,[22]; [38],99.2%
same,inhibition,[23]; at 0.5 µM,-6.03% (inactive)
same,inhibition,"[23]; measured here: with BGB IC20, at 0.5 µM",-6.83%
same,inhibition,"[23]; measured here: with BGB IC20, at 5 µM",36.4%
same,inhibition,"[23]; measured here: with cisplatin IC20, at 0.5 µM",-14.1%
same,inhibition,"[23]; measured here: with cisplatin IC20, at 5 µM",40.2%
same,inhibition,"[23]; single agent, at 5 µM",51.7%
same,inhibition,[24]; at 0.5 µM,-3.13% (inactive)
same,inhibition,"[24]; measured here: combination with BGB at IC20, at 0.5 µM",-26.6%
same,inhibition,"[24]; measured here: combination with cisplatin at IC20, at 0.5 µM",16.5%
same,inhibition,[25]; at 0.5 µM,21.3% (inactive)
same,inhibition,"[25]; measured here: combo with BGB at IC20, at 0.5 µM",32.4%
same,inhibition,"[25]; measured here: combo with cisplatin at IC20, at 0.5 µM",9.33%
same,inhibition,[26]; at 0.5 µM,18% (inactive)
same,inhibition,"[26]; measured here: inhibition with BGB combination, at 0.05 µM",-8.89%
same,inhibition,"[26]; measured here: inhibition with cisplatin combination, at 0.05 µM",-1.5%
same,inhibition,[27]; at 0.5 µM,-5.42% (inactive)
same,inhibition,[27]; [37],15.1%
same,inhibition,[27]; [38],95.3%
same,inhibition,[28]; at 0.5 µM,-9.97% (inactive)
same,inhibition,"[28]; measured here: BGB combination, at 0.5 µM",-20.5%
same,inhibition,"[28]; measured here: BGB combination, at 5 µM",24.1%
same,inhibition,"[28]; measured here: cisplatin combination, at 0.5 µM",-26.7%
same,inhibition,"[28]; measured here: cisplatin combination, at 5 µM",24.1%
same,inhibition,"[29]; BGB combination, concentration series, at 5 µM",104%
same,inhibition,[29]; at 0.5 µM,21.4% (inactive)
same,inhibition,"[29]; cisplatin combination, concentration series, at 5 µM",113%
same,inhibition,[30],13.8% (inactive)
same,inhibition,[30]; measured here: combo with BGB IC20,4.66%
same,inhibition,[30]; measured here: combo with cisplatin IC20,-5.08%
same,inhibition,[31]; at 0.5 µM,48.9% (inactive)
same,inhibition,"[31]; cisplatin combination, at 0.5 µM",60.2%
same,inhibition,"[31]; cisplatin combination, at 5 µM",49.9%
same,inhibition,"[31]; measured here: BGB IC40 combination 0.05 uM, at 0.05 µM",16.8%
same,inhibition,"[31]; single agent, at 5 µM",44.6%
same,inhibition,[32]; at 0.5 µM,14.6% (inactive)
same,inhibition,"[32]; cisplatin combo, at 5 µM",91.5%
same,inhibition,"[32]; measured here: BGB IC40 combination, at 0.05 µM",1.25%
same,inhibition,[32]; [37],-51.3%
same,inhibition,"[32]; single agent, at 5 µM",70.8%
same,inhibition,[33]; at 0.5 µM,-40.6% (inactive)
same,inhibition,[33]; [35],-33.3%
same,inhibition,[33]; [36],-46.6%
same,inhibition,"[33]; single agent, at 0.05 µM",-12.4%
same,inhibition,"[33]; single agent, at 5 µM",68.6%
O=C(/C=C/c1ccc(Cl)c(Cl)c1)NC1CCC(CN2CCC(c3c[nH]c4cc(C(F)(F)F)ccc34)CC2)CC1 (stereo not drawn),growth inhibition,[2],38% (inactive) and 85% (active)
same,inhibition,[3],11% (inactive) and 40% (inactive)
same,inhibition,[4],1% (inactive) and 6% (inactive)
same,growth inhibition,[5],98% (active) and 102% (active)
same,outcome,[11],inactive
same,outcome,[12],inactive
same,outcome,[13],inactive
same,outcome,[14],inactive
